Bioassay records (PubChem)
hcGAS lum: Primary biochemical luminescence assay for human cyclic GMP-AMP synthase inhibitors; 0.081% of 290,000 active; inhibition, % at 12.5 µM; recombinant h-cGAS, ATP depletion, Kinase-Glo luminescence; Q8N884;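 also: 0% = vehicle reaction and 100% = reaction without DNA for no activity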
NPYLR7 ag: agonists of mosquito NPYLR7 receptor, primary screen, cell-based, Aedes aegypti, calcium fluorescence, mosquito biting behavior. HEK293T NPYLR7/Galpha15, GCaMP6s calcium fluorescence. 0.15% of 270,000 active. activation, % at 10 µM. AID 1259423, 2018. Aedes aegypti neuropeptide Y-like receptor 7 (NPYLR7); in the data active = activation above about 40%;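 also: 0% = vehicle and 100% = reference agonist at the receptor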
mcGAS lum: cyclic GMP-AMP synthase inhibitors, mouse, primary biochemical chemiluminescence | Q8C6L5 | recombinant cGAS, Kinase-Glo ATP depletion luminescence | inhibition, % at 12.5 µM | 0.15% of 160,000 active | AID 1259399, 2018;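 also: 0% = negative control wells and 100% = reference inhibitor with no enzyme activity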
Target sequence (Q8C6L5 whole entry, looked up): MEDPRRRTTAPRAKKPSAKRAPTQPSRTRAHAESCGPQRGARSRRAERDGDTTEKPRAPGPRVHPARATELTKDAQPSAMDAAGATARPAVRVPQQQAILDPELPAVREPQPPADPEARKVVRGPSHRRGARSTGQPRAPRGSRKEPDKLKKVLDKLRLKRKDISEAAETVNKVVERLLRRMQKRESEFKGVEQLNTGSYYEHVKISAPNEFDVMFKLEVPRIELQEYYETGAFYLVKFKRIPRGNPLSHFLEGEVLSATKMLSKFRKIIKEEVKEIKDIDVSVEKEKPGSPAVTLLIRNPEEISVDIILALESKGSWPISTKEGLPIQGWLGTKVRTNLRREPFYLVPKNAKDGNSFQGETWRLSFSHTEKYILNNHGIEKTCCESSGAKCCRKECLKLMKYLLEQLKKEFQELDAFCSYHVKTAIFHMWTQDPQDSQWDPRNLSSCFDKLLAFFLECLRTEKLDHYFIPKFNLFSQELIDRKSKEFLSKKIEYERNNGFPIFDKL
An asterisk follows results filed as active; · = no result given; + = active, no number; ! = a repeat was not active. Sampled rows, rich in hits. Any-hit rate of the full collection: about 0.24%. Rule as the data show it, unless noted: active = inhibition above about 40%; inactive = the rest.

SMILES | hcGAS lum | NPYLR7 ag | mcGAS lum
COc1ccc(C2C(C(N)=O)=C(C)Nc3ncnn32)cc1 (stereo not given) | -9 | -1 | -5
CCOC(=O)COc1cc2c(-c3cc4ccccc4o3)cc(=O)oc2cc1C | -3 | 0 | -6
CCc1ccccc1-n1c(=O)c2ccccc2n(C(CC)C(=O)NCCOC)c1=O (stereo not given) | -4 | 22 | -5
CCC(C)NC(=O)c1cc(-c2ccccc2F)nc2cc(-c3ccccc3)nn12 (stereo not given) | -8 | 13 | -8
Cn1cccc1P(=Nc1ccc(Br)cc1)(c1cccn1C)c1cccn1C | -5 | 5 | ·
CCSCCNC(=O)c1ccc(-c2cc(-c3cccc4c3OCCO4)[nH]n2)cc1 | -5 | 6 | -6
CC(=O)Nc1nc(COC(=O)c2[nH]c(C)c(C(=O)OC(C)C)c2C)cs1 | -4 | 46* | -8
Cc1nonc1CN(C)C(=O)CC1C(=O)NCCN1Cc1cccc(Oc2ccccc2)c1 (stereo not given) | -5 | -2 | ·
O=C(Nc1cccc(C(=O)Nc2ccc(S(=O)(=O)O)c3cc(S(=O)(=O)O)cc(S(=O)(=O)O)c23)c1)Nc1cccc(C(=O)Nc2ccc(S(=O)(=O)O)c3cc(S(=O)(=O)O)cc(S(=O)(=O)O)c23)c1 | -1 | -2 | 86*
N#CC(C#N)=C1C=C2C=C(N3CCCC3)CCC2CC1 (stereo not given) | -10 | 90* | -8
CCOC(=O)c1c(N)c2c(-c3ccccc3)c(C#N)c(OCC)nc2n1C | -1 | 3 | ·
CCN1CCCC2(CCCN(C(=O)c3ccccc3-c3nn[nH]n3)C2)C1 (stereo not given) | -1 | 4 | ·
CC1=CC(C)C(C(=O)O)C(C(=O)O)C1 (stereo not given) | -1 | 43* | -6
CNC(=O)c1cnc(/C=C/c2cc(OC)c3c(c2)OCCO3)s1 | 3 | -7 | ·
Cc1ccc2nc(C)c(NC(=O)CC(C)(C)C)c(=O)n2c1 | -5 | 0 | ·
Cc1c2ccccc2[nH]c2c1oc1cc(=O)ccc12 | -6 | 13 | ·
CCOC(=O)c1cc(C(=O)OCC)c2c(C)cc(C)cc(C)c1-2 | -27 | -7 | ·
Cc1cc(-n2c(C)cn(CN3CCN(c4cccc(Cl)c4)CC3)c2=O)no1 | -9 | 8 | ·
COC(=O)C1=C(C)NC(C)=C(C(=O)OC)C1c1cc(Cl)ccc1OC(F)F | -2 | 1 | -3
COc1cc(C(=O)C=Cc2cc(OC)c(O)c([N+](=O)[O-])c2)ccc1O | -7 | -8 | ·
CC(C)Oc1c(Cl)cccc1NC(=O)C(C)NC(=O)C(C)(C)C (stereo not given) | 1 | -7 | -2
Cc1ccc(CN(Cc2ccc(F)cc2)CC(O)Cc2ccccc2)c(C)c1 (stereo not given) | -4 | 30 | -5
COc1cc(NC(=O)N2CC(=O)N3CCc4c(F)cccc4C3C2)cc(OC)c1OC (stereo not given) | -7 | 43* | -8
NC(=O)C1CCN(C(=O)CCCSc2ccc(NC(=O)c3cccs3)nn2)CC1 | -4 | -4 | -4
CCCN1C(=O)c2[nH]nc(-c3ccccc3O)c2C1c1cccc(Cl)c1 (stereo not given) | -6 | 9 | -15
SMILES | hcGAS lum | NPYLR7 ag | mcGAS lum
CC(C)=CCc1c2c(c(O)c3c(=O)c(O)c(-c4ccccc4)oc13)C=CC(C)(C)O2 | 0 | -4 | -3
CCN(CC)c1ccc2c(-c3ccccc3C(=O)O)c3ccc(=[N+](CC)CC)cc-3oc2c1 | -49 | 44* | -28
COc1ccc(Cn2ccnc2CN(CC(C)C)S(=O)(=O)c2ccc(C)cc2)cc1 | -2 | 9 | -3
CCOC(=O)C1=C(O)/C(=C\c2ccc(N(C)C)cc2)SC1=Nc1ccc(OC)cc1OC | 2 | 79* | 0
COc1ccc2[nH]cc(CCNC(=O)c3ccc(Cl)cc3Cl)c2c1 | -2 | 8 | -5
CCc1nc(Cl)c2c3c(sc2n1)CN(CC)CC3 | -3 | 4 | ·
COC(=O)c1cnc(/C=C/c2cc(C)c(O)c(C)c2)s1 | -6 | 46* | ·
COc1cc(/C=C2\C(=N)N3N=CSC3=NC2=O)cc(Br)c1OC(=O)c1ccco1 | 6 | 49* | ·
CCCc1c(C)nn(-c2ccc(C(=O)N3CCC(C(=O)OCC)CC3)cc2)c1C | -5 | -8 | -5
CC(C)NCC(O)c1cc(O)cc(O)c1 (stereo not given) | -6 | 32 | -5
CCCCC(CC)CCC(CC(C)C)OS(=O)(=O)O (stereo not given) | 42* | -5 | ·
CCOC(=O)C(C#N)=CNc1nc(C(C)=O)cs1 | 53* | 4 | 64*
O=C(O)c1csc(CSc2nnc(-c3ccncc3)n2-c2cccc(C(F)(F)F)c2)n1 | 1 | 49* | 1
CCC(C)[n+]1c(C)cc(C=C2Sc3ccccc3N2CC)cc1C (stereo not given) | -4 | 78* | ·
O=C(CCl)Nc1nc(-c2ccccc2Cl)cs1 | -3 | 3 | 60*
Nc1c(C=C2C=CC(=O)C=C2)c(=O)nc2sc(-c3ccccc3Cl)nn12 | 42* | -3 | ·
COC1=C(OC)C(=O)c2ccccc2C1=O | -1 | -6 | 12
CC(C)c1ccc(S(=O)(=O)N=C2C=C(Cl)C(=O)c3ccccc32)cc1 | 9 | 5 | ·
COc1ccc(C(=O)N=c2sccn2Cc2cccc(C(=O)NC3CC3)c2)cc1OC | -16 | 3 | ·
COc1ccc(Cn2c(-c3ccc(Cl)c(F)c3)nc3ccccc3c2=O)c(OC)c1 | -2 | 7 | 1
CN(CC1COc2ccccc2O1)C(=O)CCl (stereo not given) | -7 | -5 | 54*
O=c1[nH]c2cc3ccccc3c(=O)n2c2ccccc12 | -10 | 3 | -5
Cc1cc(O)c(CN2CCN(C)CC2)c2c1C(=O)/C(=C/c1cc3cc(Br)ccc3o1)O2 | -9 | 4 | -7
O=C(CSc1nc(=O)n(CCCO)c2c1CCCC2)Nc1cccc([N+](=O)[O-])c1 | -6 | -3 | 47*
O=C(CC(c1cccc([N+](=O)[O-])c1)c1c[nH]c2ccccc12)N1CCN(c2ccccc2F)CC1 (stereo not given) | -1 | 3 | -3
SMILES | hcGAS lum | NPYLR7 ag | mcGAS lum
COc1cc(/C=C2\SC(=S)N(C(CC(=O)O)C(=O)O)C2=O)ccc1O (stereo not given) | -6 | 68* | 4
CNc1nc2cnc(-c3ccc(OC)c(OC)c3)cc2n1Cc1ccccc1 | -5 | 32 | -7
CCOC(=O)c1c(-c2ccccc2)csc1N=Cc1nc(-c2ccco2)oc1O | -8 | 141* | -8
O=c1nc2sc3[nH]c(=O)sc3cc-2s1 | 6 | 244* | 46*
Nc1ccc(O)c(C(=O)O)c1 | -4 | -7 | ·
COc1ccc(CN(CCc2c[nH]c3ccccc23)C(=O)CN(C(=O)c2cccs2)C2CC2)cc1 | -4 | 17 | -6
CN(C)C1CCCN(Cc2noc(-c3ccccc3)n2)CC1 (stereo not given) | -6 | 6 | ·
O=C(O)C1COC2(CCCCC2)N1C(=O)c1ccccc1F (stereo not given) | -5 | 16 | -5
CN1CCc2c(sc(NC(=O)Cc3ccccc3)c2-c2nc3ccccc3s2)C1 | 0 | 45* | -4
Cc1ccc(-c2csc(NC(=O)/C=C/c3ccc(F)cc3)n2)cc1 | 0 | 9 | -2
Cc1nn(C)c2ncc(NC(=O)c3nn(-c4ccc(Cl)cc4)c(C)cc3=O)cc12 | -6 | 1 | ·
CCOc1ccc(CC(=O)Oc2coc(CSc3nc(C)cc(C)n3)cc2=O)cc1 | 0 | -16 | 63*
COc1ccc(Cl)cc1S(=O)(=O)N1CCN(c2cccc(C)c2C)CC1 | -10 | 4 | ·
CCOC(=O)c1ccc(NC(=O)N(CC(=O)N(Cc2ccc(F)cc2)Cc2ccco2)CC2CCCO2)cc1 (stereo not given) | 4 | · | 0
COc1ccc(OC)c(CCNc2nc3cnc(-c4cc(OC)c(OC)c(OC)c4)cc3n2C)c1 | -5 | 70* | -7
O=C(CSc1nnc2ccccn12)Nc1ccc([N+](=O)[O-])cc1Cl | -5 | -4 | ·
N#CC(=CC1C(=O)N(c2c(Cl)cccc2Cl)c2ccccc21)C(N)=NCc1ccccc1 (stereo not given) | -4 | -11 | ·
